Source: PubChem BioAssay
A1 inh: inhibitors of the anti-apoptotic protein A1, read as caspase activation. MEF A1-2A-BIM cells, Caspase-Glo 3/7 luminescence, 3 h; percent of clofoctol response, vehicle zero. caspase activation, % (concentration not given with the values). hit rate 0.066% among 330,000. AID 2462;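 active = over half of replicate activation scores above 10%, or exactly half above 10 with the replicate mean above 10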
ALR H2O2 inh: inhibitors of human sulfhydryl oxidase ALR; AID 485317; hit rate 3.8% among 290,000; P55789; purified ALR, DTT oxidation, H2O2 HRP-luminol luminescence; inhibition, % (test concentration not listed);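 active = mean replicate inhibition above about 79%, with every replicate also reaching it, limit read from the data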
SUMO Mot1 rescue: inhibitors of SUMOylation pathway: yeast Mot1-301 growth rescue. S. cerevisiae Mot1-301 growth rescue, ATP luminescence, 38.5C; percent above DMSO median, 100 means doubled. growth rescue, % at 18.8 µM. hit rate 1% among 320,000;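 active = every valid replicate shows activation above 250% relative to neutral control wells; inactive = the rest, any valid replicate at or below 250%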;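 note: OY570 slx delta 5 strain wells were the positive control but not used for scaling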
AHR activator: activators of human aryl hydrocarbon receptor; P35869; AHR-responsive luciferase reporter cells, luminescence; activation, % at 5 µM; hit rate 2.5% among 320,000; AID 2796; in the data active = activation above about 47%;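 note: 0% = vehicle wells and 100% = reference agonist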
Target sequence (P35869 whole entry, looked up): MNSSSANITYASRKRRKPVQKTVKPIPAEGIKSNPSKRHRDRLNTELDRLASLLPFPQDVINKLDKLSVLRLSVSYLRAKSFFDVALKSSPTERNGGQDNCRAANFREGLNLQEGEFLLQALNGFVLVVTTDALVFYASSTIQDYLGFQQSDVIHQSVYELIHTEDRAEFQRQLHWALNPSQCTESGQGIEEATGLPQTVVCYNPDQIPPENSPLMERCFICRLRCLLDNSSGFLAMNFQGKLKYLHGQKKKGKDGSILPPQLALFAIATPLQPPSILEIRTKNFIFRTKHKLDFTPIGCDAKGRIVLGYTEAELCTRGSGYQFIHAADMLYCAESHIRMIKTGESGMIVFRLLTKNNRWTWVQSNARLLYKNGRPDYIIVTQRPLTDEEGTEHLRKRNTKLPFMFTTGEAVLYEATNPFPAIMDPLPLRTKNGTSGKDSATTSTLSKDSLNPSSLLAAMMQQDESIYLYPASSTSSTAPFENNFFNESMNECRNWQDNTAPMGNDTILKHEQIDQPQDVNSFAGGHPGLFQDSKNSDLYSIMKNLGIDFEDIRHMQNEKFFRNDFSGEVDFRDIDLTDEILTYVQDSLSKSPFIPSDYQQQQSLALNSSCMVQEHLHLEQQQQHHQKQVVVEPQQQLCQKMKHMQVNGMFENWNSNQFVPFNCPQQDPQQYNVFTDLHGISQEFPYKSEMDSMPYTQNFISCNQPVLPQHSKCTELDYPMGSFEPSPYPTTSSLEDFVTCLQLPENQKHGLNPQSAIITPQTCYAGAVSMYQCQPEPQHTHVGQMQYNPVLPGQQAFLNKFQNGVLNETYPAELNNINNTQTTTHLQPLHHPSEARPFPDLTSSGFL
Efflux pump inh: inhibitors of Candida antifungal efflux pumps expressed in yeast; AID 485275; S. cerevisiae Candida pump triplex, Nile Red efflux; hit rate 0.44% among 330,000; inhibition, % at 10 µM;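 active = plate passing quality check with inhibition over a set limit, or well fluorescence over plate mean plus 4 SD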;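 note: Nile Red retained in pooled yeast measured as flow cytometry median fluorescence; 0% = buffer negative control and 100% = Enniatin B positive control; higher means more Nile Red kept so more efflux inhibition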
VLA-4 inh: inhibition in a human VLA-4 binding assay | P13612 | VLA-4 expressing cells, ligand binding flow cytometry | inhibition, % (about 7 µM as worked out from the volumes in the protocol) | hit rate 0.2% among 330,000; in the data active = inhibition above about 50%
An asterisk follows results filed as active; ? = inconclusive; . = no result shown. In the library only some 7.2% were active in any assay of this set; here they are far more common.

SMILES	A1 inh	ALR H2O2 inh	SUMO Mot1 rescue	AHR activator	Efflux pump inh	VLA-4 inh
Cc1ccc(CC(=O)N(C)CC(=O)Nc2ccc(N3CCOCC3)cc2)cc1C	0	99*	-5	0	0	-8
Cc1ccc(Nc2nc3ccccc3n3cnnc23)cc1Cl	-2	-8	6	10	0	4
CSc1nc(NCc2ccco2)c2sc3nc(C(C)C)c4c(c3c2n1)CC(C)(C)OC4	1	-12	-14	4	0	-44
CCn1c(CSCc2ccc(Cl)cc2)nnc1SCC(=O)Nc1cccc(C(=O)O)c1	?	0	273	1	0	2
O=C(N/N=C/c1c[nH]c2ccccc12)c1cccc([N+](=O)[O-])c1	?	32	-13	70*	0	26
CCN(CC(=O)Nc1ccccc1C(F)(F)F)C(=O)CSCc1ccc(C)cc1	-1	-3	5	0	0	1
CCCCNC(=O)CC1N=C2c3ccccc3N=C(SCC(=O)Nc3cccc(OC)c3)N2C1=O (stereo not given)	1	84*	-21	10	0	1
COc1ccc(/C=c2\sc3nc(=O)c(C)nn3c2=O)c(OC)c1	1	-3	-3	4	0	22
COc1cccc(Nc2nc(-c3sc(N)nc3C)cs2)c1	0	-4	0	105*	0	-13
Cc1cn(CCC(=O)Nc2ccccc2N2CCOCC2)c2ccccc12	0	3	-6	8	0	-2
Cc1ccc(N=Nc2c(C)[nH]n(C(N)=S)c2=O)cc1C	-8	-12	9	51*	0	0
Cc1nc(NCCc2cnc[nH]2)c2oc3ccccc3c2n1	0	-3	-7	53*	0	8
COc1ccc(CCNC(=O)CCSCc2ccccc2F)cc1OC	0	-5	263*	1	0	-5
Cc1ccc(C(=O)Nc2ccc3c(c2)nc2n3CCSC2)cc1	-2	98*	135	-7	0	14
Cc1ccnc(NC(=O)Cc2ccc([N+](=O)[O-])cc2)c1	0	0	364*	5	0	1
CCn1c(O)c(N=NC(=O)CNC(=O)c2ccco2)c2ccccc21	0	-8	-2	12	0	11
C=CCc1c(C)nc(C)nc1N/N=C/c1ccccc1O	0	42	5	43	0	-8
COCc1cc(C)nc(N/N=C/c2ccc(-c3ccc(C(=O)O)c(Cl)c3)o2)c1C#N	0	98*	8	3	0	-7
Cc1ccccc1NC(=O)Cn1c(=O)oc2ccccc21	0	-2	-11	0	0	16
O=C(O)c1cccc(NS(=O)(=O)c2ccc(C3CCCCC3)cc2)c1	0	13	11	-2	0	8
CCC(C)NC(=O)CSc1c2c(nc3ccccc13)CCCC2 (stereo not given)	0	37	-9	6	0	23
C/C(=N\Nc1ccccn1)c1ccc(OC(F)F)cc1	0	89*	150	3	0	-6
Cc1cc(NC(=O)c2ccoc2C)ccc1Br	-16	89*	94	32	0	9
COc1ccc(NC(=O)COC(=O)CCCc2c[nH]c3ccccc23)cc1	0	85*	-9	12	0	1
COc1cc(-c2nnc(SCc3cccnc3)n2C)cc(OC)c1O	-1	44	-8	4	0	16
SMILES	A1 inh	ALR H2O2 inh	SUMO Mot1 rescue	AHR activator	Efflux pump inh	VLA-4 inh
CN1C(=O)/C(=C/c2cn(CC(=O)NCc3ccco3)c3ccccc23)NC1=S	-1	97*	-11	58*	0	-13
CCN(CC)CCn1c2c(c(SCC(=O)Nc3ccc(C)c(F)c3)nc1=O)CCCC2	0	97*	13	0	0	-1
CCOC(=O)c1cnc2c(cnn2C)c1NCCCn1ccnc1	0	-4	-1	59*	0	16
CN(C)c1ccc(/C=C(\NC(=O)c2ccccc2)C(=O)NCCCn2ccnc2)cc1	0	99*	-3	7	0	-4
Cc1cccc(NC(=O)Nc2cc(C)on2)c1	-1	0	4	17	0	-13
CN(C)c1ccc(N2CN=C3SCC(=O)N3C2)cc1	-1	99*	-28	33	0	-4
O=S(=O)(c1cccc2nsnc12)N1CCOCC1	0	-2	-11	-2	0	16
COc1cccc(C(=O)Nc2cc(Cl)c(O)c(Cl)c2)c1	-13	89*	-8	33	0	13
O=C(O)c1ccccc1C(=O)NNc1ccc(Cl)cc1	1	99*	177	40	0	10
O=C(COC(=O)COc1ccc(Nc2ccccc2)cc1)NCc1ccco1	0	100*	4	1	0	-10
COC(=O)c1ccc(/C=C/C(=O)c2ccc(OC)c(OC)c2)cc1	0	99*	91	2	0	1
Cc1oc(/N=C/c2ccccc2)c(C#N)c1C	1	-2	1	.	0	2
CCn1cc(C(=O)NCC(OC)OC)c(=O)c2cc(S(=O)(=O)N3CCOCC3)ccc21	0	-18	-4	1	0	-5
CCc1ccccc1Nc1nc(N)nc(CSc2nnnn2C)n1	0	-11	-2	8	0	12
CCOc1ccc(CN(C)C(=O)c2ccc(NC(=O)CC3SC(N4CCCC4)=NC3=O)cc2)cc1 (stereo not given)	1	0	-14	-1	0	8
S=C1NC2=C(CCC/C2=C\c2ccccc2)C(c2ccccc2)N1 (stereo not given)	0	31	5	4	0	-1
COc1cccc(NC(=O)NCc2c(-c3ccccc3)noc2C)c1	0	-3	1	2	0	25
Nc1cccc(C(=O)Nc2ccco2)c1	0	98*	-6	9	0	-13
CC(=O)Nc1ccc(NC(=O)COC(=O)C2CCCCC2)cc1	-2	-4	3	-1	0	24
COc1cc(/C=C/C(=O)OCC(=O)NCC2CCCCC2)ccc1O	-1	?	3	0	0	10
CN(Cc1ccccc1)C(=O)c1cc2cc(F)ccc2[nH]1	-2	-6	4	62*	0	-1
Cc1ccc(-c2nc(C)sc2CC(=O)Nc2nnc(C)s2)cc1	0	98*	2	4	1	6
COc1cccc(OCC(=O)Nc2ccccc2-c2ccccc2)c1	0	0	16	-1	0	9
COc1cccc(Oc2cn[nH]c2-c2ccc(OC)cc2O)c1	-1	22	.	17	0	-11
O=c1c(Cl)c(NCc2ccc(F)cc2)cnn1C12CC3CC(CC(C3)C1)C2	0	-1	99	1	0	23
Cc1ccccc1NC(=O)c1ccc(N/N=C/c2ccccc2O)c([N+](=O)[O-])c1	2	-1	-11	-1	0	18
